Test results published in the supplement of paper PMC10849652.
Of roughly 7,900 targets only a part is listed; those with a hit were picked by preference. About 0.6% of all pairs of compound and target were hits.

Experiments:
Experiment in all cases: log2 fold change, soluble protein after heating vs DMSO (PISA); higher = thermal stabilisation; K562 cells, 10 uM, 30 min; active = over 0.2 and 3.5 SD of the protein, either way, in both replicates (recomputed)
erlotinib = compound: C#Cc1cccc(Nc2ncnc3cc(OCCOC)c(OCCOC)cc23)c1 [erlotinib]
Summary of the method: (§1)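 K562 cells at 2×10^6 cells/mL were treated with 10 μM compound for 30 min. Aliquots were heated for 3 min across 48°C-58°C, pooled, and extracted in PBS with 0.5% NP-40 at 4°C; soluble protein was the supernatant after 21,000xg for 90 min. Soluble protein was quantified by TMTpro 16plex LC-MS/MS with channel sums equalised, and reported as log2 fold change in thermal stability against DMSO controls, with values from duplicates.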

[1] = compound: C/C(=N\NC(=O)C1=CC(=CC=C1)S(=O)(=O)N2CCOCC2)/C3=C(C=CC(=C3)Cl)O
Summary of the method: as §1

[2] = compound: C1=CC(=C(C=C1Cl)C2=NC3=NC=CN=C3C(=N2)NC4=CC=NC=C4)F
Summary of the method: as §1

[3] = compound: C1=CC(=CC=C1C2=NC3=C(N2)C=C(C=C3)C(=O)N)OC4=CC=C(C=C4)Cl
Summary of the method: as §1

[4] = compound: C1=CC2=C(C=CC(=C2)/C=C\3/C(=O)NC(=NCC4=CC=CS4)S3)N=C1
Summary of the method: as §1

[5] = compound: C1=CC2=NC=CN=C2C=C1/C=C/3\C(=O)NC(=O)S3
Summary of the method: as §1

[6] = compound: C1=CC=C(C=C1)C2=NC(=C(N2)C3=CC=NC=C3)C4=CC(=C(C=C4)Cl)O
Summary of the method: as §1

[7] = compound: C1=CC=C2C(=C1)C3=NNC4=CC=CC(=C43)C2=O
Summary of the method: as §1

[8] = compound: C1CCN(C1)C(=O)NC2=CC=CC(=C2)NC3=NC=C(C(=N3)NCCC4=CN=CN4)Br
Summary of the method: as §1

[9] = compound: C1CN(CCC1(CC2=CC=C(C=C2)Cl)N)C3=NC=NC4=C3C=CN4
Summary of the method: as §1

Measured: log2 fold change

HECTD1 (UniProt Q9ULT8)
inactive: erlotinib 0.009 | [1] 0.127 | [2] -0.031 | [3] -0.003 | [4] 0.025 | [5] 0.087 | [6] -0.038 | [7] -0.035 | [8] -0.076 | [9] -0.204

FDFT1 (UniProt P37268)
UniProt P37268, sequence (P37268 whole entry, looked up): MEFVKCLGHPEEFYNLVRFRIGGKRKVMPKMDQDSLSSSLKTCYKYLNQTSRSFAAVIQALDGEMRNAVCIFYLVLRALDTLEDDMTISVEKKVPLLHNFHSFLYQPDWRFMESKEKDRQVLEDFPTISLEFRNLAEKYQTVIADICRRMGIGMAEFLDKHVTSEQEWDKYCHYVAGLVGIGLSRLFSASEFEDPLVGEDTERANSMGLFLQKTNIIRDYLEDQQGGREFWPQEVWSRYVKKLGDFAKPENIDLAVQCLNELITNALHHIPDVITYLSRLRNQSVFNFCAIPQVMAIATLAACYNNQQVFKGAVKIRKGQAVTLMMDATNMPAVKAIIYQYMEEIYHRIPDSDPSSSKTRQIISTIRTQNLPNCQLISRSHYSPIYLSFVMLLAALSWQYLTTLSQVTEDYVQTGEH
inactive: erlotinib 0.126 | [1] -0.026 | [2] -0.01 | [3] 0.037 | [4] 0.209 | [5] 0 | [6] 0.011 | [7] 0.144 | [8] -0.039 | [9] 0.059

HS1BP3 (UniProt Q53T59)
inactive: erlotinib 0.008 | [1] 0.042 | [2] 0 | [3] -0.073 | [4] 0.147 | [5] -0.008 | [6] -0.032 | [7] -0.03

GABARAPL2 (UniProt P60520)
inactive: erlotinib 0.065 | [1] 0.013 | [2] 0.021 | [3] -0.02 | [4] 0.072 | [5] 0.016 | [6] 0.077 | [7] 0.008 | [8] -0.027 | [9] -0.021

FYB1 isoform 3 (UniProt O15117)
inactive: erlotinib 0.019 | [1] 0.032 | [2] -0.02 | [3] -0.01 | [4] 0.057 | [5] 0.006 | [6] 0.014 | [7] -0.08 | [8] -0.041 | [9] 0

HBQ1 (UniProt P09105)
active: [2] 0.33
inactive: erlotinib -0.007 | [1] -0.021 | [3] 0.03 | [4] 0.059 | [5] 0.011 | [6] 0.051 | [7] -0.021 | [8] -0.093 | [9] 0.026

GUK1 isoform 2 (UniProt Q16774)
inactive: erlotinib 0.009 | [1] 0.289 | [2] 0.092 | [3] 0 | [4] 0.004 | [5] 0 | [6] -0.02 | [7] 0.021 | [8] -0.03 | [9] 0.066

IFT80 isoform 3 (UniProt Q9P2H3)
UniProt Q9P2H3, sequence (Q9P2H3 whole entry, looked up): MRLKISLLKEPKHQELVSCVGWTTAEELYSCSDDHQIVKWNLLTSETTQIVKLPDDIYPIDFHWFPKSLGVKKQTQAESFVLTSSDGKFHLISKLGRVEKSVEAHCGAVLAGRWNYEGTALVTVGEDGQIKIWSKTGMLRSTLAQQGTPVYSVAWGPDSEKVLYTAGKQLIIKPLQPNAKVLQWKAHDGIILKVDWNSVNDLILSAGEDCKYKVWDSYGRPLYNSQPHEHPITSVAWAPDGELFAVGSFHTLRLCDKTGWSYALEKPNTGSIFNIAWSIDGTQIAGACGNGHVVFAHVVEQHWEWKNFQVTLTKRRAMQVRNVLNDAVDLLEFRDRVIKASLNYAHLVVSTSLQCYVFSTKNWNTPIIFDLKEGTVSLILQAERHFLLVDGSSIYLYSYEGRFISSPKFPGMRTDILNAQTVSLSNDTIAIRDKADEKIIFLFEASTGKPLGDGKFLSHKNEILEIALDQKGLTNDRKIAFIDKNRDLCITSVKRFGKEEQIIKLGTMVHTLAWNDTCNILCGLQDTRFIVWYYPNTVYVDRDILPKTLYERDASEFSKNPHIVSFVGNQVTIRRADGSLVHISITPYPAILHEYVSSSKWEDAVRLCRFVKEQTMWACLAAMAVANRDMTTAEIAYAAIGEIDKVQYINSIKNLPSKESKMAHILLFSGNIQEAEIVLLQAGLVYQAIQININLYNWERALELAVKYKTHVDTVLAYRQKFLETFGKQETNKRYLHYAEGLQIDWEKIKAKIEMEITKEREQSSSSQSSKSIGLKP
inactive: erlotinib 0.04 | [1] 0.071 | [2] -0.04 | [3] 0.013 | [4] 0.042 | [5] -0.011 | [6] -0.066 | [7] -0.229 | [8] -0.013 | [9] 0.042

GCSH (UniProt P23434)
inactive: erlotinib -0.072 | [1] -0.023 | [2] 0.253 | [3] 0.061 | [4] -0.036 | [5] 0.067 | [6] -0.038 | [7] -0.007 | [8] -0.017 | [9] -0.025

FANCI (UniProt Q9NVI1)
UniProt Q9NVI1, sequence (Q9NVI1 whole entry, looked up): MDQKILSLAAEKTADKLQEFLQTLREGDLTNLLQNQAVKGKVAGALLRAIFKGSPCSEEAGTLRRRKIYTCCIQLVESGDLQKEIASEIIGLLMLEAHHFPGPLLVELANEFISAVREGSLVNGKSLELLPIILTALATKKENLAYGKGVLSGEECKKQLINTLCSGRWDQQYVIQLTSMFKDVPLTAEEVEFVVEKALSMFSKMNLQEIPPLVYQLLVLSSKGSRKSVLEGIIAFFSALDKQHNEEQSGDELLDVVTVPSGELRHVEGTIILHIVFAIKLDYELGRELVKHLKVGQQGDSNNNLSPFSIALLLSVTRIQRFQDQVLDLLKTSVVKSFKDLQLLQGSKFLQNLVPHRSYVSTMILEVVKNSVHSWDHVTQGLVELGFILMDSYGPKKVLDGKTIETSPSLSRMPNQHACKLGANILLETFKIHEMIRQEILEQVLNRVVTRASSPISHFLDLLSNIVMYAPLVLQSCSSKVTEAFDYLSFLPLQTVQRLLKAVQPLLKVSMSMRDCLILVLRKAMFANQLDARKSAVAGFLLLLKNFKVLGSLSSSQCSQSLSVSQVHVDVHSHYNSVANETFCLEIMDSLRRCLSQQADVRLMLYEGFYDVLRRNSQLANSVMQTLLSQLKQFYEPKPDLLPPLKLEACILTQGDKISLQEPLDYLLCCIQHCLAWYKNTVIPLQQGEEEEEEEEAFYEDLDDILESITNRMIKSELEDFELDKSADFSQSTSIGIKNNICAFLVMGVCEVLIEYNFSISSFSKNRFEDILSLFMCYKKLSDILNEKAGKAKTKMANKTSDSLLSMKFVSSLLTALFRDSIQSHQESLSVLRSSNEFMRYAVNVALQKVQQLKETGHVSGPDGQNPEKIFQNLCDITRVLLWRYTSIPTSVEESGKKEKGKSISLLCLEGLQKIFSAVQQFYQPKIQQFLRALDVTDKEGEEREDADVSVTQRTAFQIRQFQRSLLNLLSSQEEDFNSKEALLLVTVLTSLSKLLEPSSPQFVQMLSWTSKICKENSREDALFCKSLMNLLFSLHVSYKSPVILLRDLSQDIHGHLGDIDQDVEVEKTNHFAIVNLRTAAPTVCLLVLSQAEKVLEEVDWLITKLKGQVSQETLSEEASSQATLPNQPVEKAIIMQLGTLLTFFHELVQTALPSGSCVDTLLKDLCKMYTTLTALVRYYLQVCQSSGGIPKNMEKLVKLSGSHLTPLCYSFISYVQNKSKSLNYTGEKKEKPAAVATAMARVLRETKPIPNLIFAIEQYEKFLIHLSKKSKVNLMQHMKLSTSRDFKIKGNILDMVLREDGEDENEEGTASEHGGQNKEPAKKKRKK
inactive: erlotinib 0.083 | [1] 0.026 | [2] 0.056 | [3] 0.062 | [4] 0.142 | [5] 0.008 | [6] 0.053 | [7] -0.019 | [8] -0.028 | [9] -0.006

IFT74 (UniProt Q96LB3)
active: [1] -0.95
inactive: erlotinib 0.248 | [2] 0.125 | [3] -0.352 | [4] 0.087 | [5] -0.033 | [6] 0.211 | [7] -0.038 | [8] -0.076 | [9] 0.337

HOOK3 (UniProt Q86VS8)
inactive: erlotinib 0.04 | [1] 0.039 | [2] 0.009 | [3] -0.008 | [4] 0.055 | [5] 0.032 | [6] -0.002 | [7] -0.036 | [8] -0.005 | [9] -0.024

FDXR isoform 7 (UniProt P22570)
UniProt P22570, sequence (P22570 whole entry, looked up): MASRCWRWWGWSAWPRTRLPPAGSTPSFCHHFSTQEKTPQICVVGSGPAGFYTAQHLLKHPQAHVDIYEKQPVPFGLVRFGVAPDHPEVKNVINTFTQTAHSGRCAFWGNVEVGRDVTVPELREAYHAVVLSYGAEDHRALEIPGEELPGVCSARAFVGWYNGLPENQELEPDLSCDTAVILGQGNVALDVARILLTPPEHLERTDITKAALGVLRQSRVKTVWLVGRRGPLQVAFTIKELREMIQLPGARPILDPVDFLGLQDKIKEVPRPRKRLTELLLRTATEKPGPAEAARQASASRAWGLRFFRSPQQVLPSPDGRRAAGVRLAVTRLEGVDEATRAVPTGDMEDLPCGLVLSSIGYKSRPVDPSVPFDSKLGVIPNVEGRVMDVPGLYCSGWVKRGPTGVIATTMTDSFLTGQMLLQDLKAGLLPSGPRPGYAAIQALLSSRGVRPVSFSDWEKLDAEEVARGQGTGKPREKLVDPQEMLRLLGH
inactive: erlotinib 0.092 | [1] 0.033 | [2] 0.109 | [3] -0.126 | [4] 0.076 | [5] -0.13 | [6] 0.064 | [7] 0 | [8] 0.025 | [9] 0.019

GSTT1 (UniProt P30711)
UniProt P30711, sequence (P30711 whole entry, looked up): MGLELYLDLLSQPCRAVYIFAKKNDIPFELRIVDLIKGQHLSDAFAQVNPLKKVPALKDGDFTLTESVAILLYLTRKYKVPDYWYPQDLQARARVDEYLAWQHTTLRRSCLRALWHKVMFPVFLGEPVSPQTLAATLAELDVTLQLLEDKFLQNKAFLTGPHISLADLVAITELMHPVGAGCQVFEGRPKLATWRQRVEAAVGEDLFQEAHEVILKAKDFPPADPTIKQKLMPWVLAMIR
inactive: erlotinib 0.037 | [1] -0.007 | [2] 0.275 | [3] 0.033 | [4] 0.114 | [5] 0.037 | [6] -0.044 | [7] -0.031 | [8] 0.003 | [9] -0.028

FAM91A1 (UniProt Q658Y4)
UniProt Q658Y4, sequence (Q658Y4 whole entry, looked up): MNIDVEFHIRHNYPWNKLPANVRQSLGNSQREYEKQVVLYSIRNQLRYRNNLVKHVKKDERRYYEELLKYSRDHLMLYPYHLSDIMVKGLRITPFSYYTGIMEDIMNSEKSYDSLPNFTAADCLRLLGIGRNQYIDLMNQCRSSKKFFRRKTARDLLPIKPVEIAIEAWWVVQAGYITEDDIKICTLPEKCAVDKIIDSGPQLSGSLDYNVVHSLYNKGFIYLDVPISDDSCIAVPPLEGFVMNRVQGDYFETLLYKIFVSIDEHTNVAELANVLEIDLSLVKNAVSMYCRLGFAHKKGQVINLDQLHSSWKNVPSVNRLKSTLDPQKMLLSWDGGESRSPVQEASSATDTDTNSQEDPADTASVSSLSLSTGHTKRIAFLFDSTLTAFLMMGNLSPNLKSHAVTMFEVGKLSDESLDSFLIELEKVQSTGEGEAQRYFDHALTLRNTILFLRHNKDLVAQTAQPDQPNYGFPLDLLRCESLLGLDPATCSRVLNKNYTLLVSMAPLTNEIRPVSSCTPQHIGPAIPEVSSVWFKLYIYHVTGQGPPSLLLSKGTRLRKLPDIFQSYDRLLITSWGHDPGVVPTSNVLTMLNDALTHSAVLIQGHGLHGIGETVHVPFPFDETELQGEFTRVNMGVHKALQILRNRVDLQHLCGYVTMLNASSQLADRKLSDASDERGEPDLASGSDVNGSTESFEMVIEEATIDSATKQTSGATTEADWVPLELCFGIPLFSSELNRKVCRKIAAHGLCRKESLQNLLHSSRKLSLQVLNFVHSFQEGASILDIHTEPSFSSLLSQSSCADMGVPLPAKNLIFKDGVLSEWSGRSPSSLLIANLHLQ
inactive: erlotinib 0.005 | [1] 0.019 | [2] 0.168 | [3] 0.082 | [4] 0.019 | [5] -0.017 | [6] -0.033 | [7] 0.069 | [8] -0.057 | [9] -0.152

GUSB (UniProt P08236)
inactive: erlotinib 0.09 | [1] -0.099 | [2] -0.063 | [3] 0.165 | [4] -0.095 | [5] 0.032 | [6] 0.009 | [7] 0.052 | [8] 0.033 | [9] -0.002

HIP1 (UniProt O00291)
inactive: erlotinib 0.018 | [1] 0.033 | [2] 0.046 | [3] -0.004 | [4] 0.018 | [5] -0.056 | [6] 0.011 | [7] -0.166 | [8] -0.209 | [9] 0.09

HSPA8 (UniProt P11142)
inactive: erlotinib -0.016 | [1] -0.031 | [2] 0.01 | [3] -0.014 | [4] 0 | [5] 0 | [6] -0.003 | [7] -0.088 | [8] 0.009 | [9] 0.017

HSPA8 (UniProt E9PK54)
inactive: erlotinib -0.008 | [1] 0 | [2] -0.346 | [3] 0.032 | [4] 0 | [5] 0.034 | [6] -0.211 | [7] -0.095 | [8] -0.056 | [9] -0.158

HIST2H2BF isoform 2 (UniProt Q5QNW6)
inactive: erlotinib 0.013 | [1] -0.161 | [2] -0.433 | [3] 0.046 | [4] 0.048 | [5] 0.223 | [6] -0.057 | [7] -0.083 | [8] 0.191 | [9] -0.373

HK2 (UniProt P52789)
inactive: erlotinib -0.068 | [1] 0.037 | [2] 0.051 | [3] 0 | [4] 0.028 | [5] -0.015 | [6] 0.005 | [7] -0.017 | [8] 0.009 | [9] 0.023

FBXO3 (UniProt Q9UK99)
inactive: erlotinib 0.01 | [1] 0.044 | [2] 0.141 | [3] -0.018 | [4] -0.038 | [5] 0.062 | [6] 0.112 | [7] -0.003 | [8] -0.029 | [9] 0.002

GALNT2 (UniProt Q10471)
inactive: erlotinib -0.052 | [1] 0.043 | [2] 0.021 | [3] 0 | [4] 0.009 | [5] 0.022 | [6] 0.028 | [7] 0.046 | [8] 0.009 | [9] 0.042

FARS2 (UniProt O95363)
inactive: erlotinib 0 | [1] 0.081 | [2] -0.046 | [3] 0.061 | [4] -0.03 | [5] -0.018 | [6] 0.014 | [7] 0.065 | [8] 0.084 | [9] -0.057

GALK1 isoform 2 (UniProt P51570)
inactive: erlotinib 0.002 | [1] 0.082 | [2] 0.158 | [3] -0.023 | [4] -0.08 | [5] 0.016 | [6] 0.07 | [7] 0.055 | [8] -0.094 | [9] 0.076

FBXO42 (UniProt Q6P3S6)
UniProt Q6P3S6, sequence (Q6P3S6 whole entry, looked up): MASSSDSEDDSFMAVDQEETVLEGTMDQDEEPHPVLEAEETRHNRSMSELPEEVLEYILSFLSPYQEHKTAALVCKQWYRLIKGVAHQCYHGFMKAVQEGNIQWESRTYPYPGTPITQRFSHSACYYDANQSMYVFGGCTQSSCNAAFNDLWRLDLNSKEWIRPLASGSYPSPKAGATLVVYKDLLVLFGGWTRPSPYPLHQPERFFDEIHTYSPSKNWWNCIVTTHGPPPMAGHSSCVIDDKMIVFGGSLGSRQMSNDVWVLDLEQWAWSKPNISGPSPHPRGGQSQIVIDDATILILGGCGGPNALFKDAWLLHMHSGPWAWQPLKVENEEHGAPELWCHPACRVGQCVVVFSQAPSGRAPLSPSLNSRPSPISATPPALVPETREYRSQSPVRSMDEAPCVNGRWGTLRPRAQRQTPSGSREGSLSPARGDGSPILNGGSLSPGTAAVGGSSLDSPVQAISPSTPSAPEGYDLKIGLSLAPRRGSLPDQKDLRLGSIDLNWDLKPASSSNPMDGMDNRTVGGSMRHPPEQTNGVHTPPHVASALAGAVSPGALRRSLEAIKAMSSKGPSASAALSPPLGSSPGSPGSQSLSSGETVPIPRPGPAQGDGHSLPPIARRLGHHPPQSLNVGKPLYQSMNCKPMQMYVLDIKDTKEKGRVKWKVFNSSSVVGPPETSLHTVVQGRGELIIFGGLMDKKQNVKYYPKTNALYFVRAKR
inactive: erlotinib 0.026 | [1] -0.006 | [2] -0.002 | [3] 0.025 | [4] 0.025 | [5] 0.055 | [6] 0.051 | [7] -0.006 | [8] -0.05 | [9] -0.024

FANCD2 isoform 1 (UniProt Q9BXW9)
inactive: erlotinib 0.077 | [1] 0.075 | [2] -0.003 | [3] 0.012 | [4] 0.145 | [5] 0.02 | [6] 0 | [7] -0.012 | [8] -0.008 | [9] 0.02

GPKOW (UniProt Q92917)
inactive: erlotinib 0.099 | [1] 0.116 | [2] 0.016 | [3] 0.016 | [4] 0.057 | [5] 0.013 | [6] -0.016 | [7] 0.029 | [8] -0.011 | [9] 0.001

GNAS (UniProt Q5JWF2)
inactive: erlotinib 0.001 | [1] 0.042 | [2] -0.032 | [3] 0.043 | [4] 0.026 | [5] 0.021 | [6] 0.02 | [7] 0.011 | [8] -0.011 | [9] 0.043

H2AZ1 (UniProt P0C0S5)
UniProt P0C0S5, sequence (P0C0S5 whole entry, looked up): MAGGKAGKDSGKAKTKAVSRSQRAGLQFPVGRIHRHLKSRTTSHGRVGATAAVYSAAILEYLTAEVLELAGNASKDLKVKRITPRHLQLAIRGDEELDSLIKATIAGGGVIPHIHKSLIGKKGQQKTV
inactive: erlotinib -0.025 | [1] -0.13 | [2] -0.554 | [3] -0.014 | [4] -0.087 | [5] 0.169 | [6] -0.189 | [7] 0.036 | [8] 0.07 | [9] 0.037
